Assay outcomes from PubChem.
Many of the other results were omitted from the sample, so hits are more common in it than they were.
Pf Dd2 inh: blocks in vitro growth of P. falciparum Dd2 | actives 4.3% (n = 120,000) | Potency, µM (series often up to 28.9 µM), inactives show at the highest dose activity, negative = inhibition, hits mostly inhibitors | P. falciparum Dd2 growth, SYBR Green, 72 h; active = well fitted inhibition curve with a large enough effect;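 note: plate controls were DMSO vehicle for no effect and reference drug for full effect; nearly all actives have a fitted effect of over 65% in size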
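Infected erythrocytes (Dd2, 0.3% parasitemia, 2.5% hematocrit final) are added to compound in RPMI-1640/Albumax II medium, grown 72 h at 37C in low oxygen, then lysed with saponin/Triton-X containing SYBR Green and read by fluorescence.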
An asterisk follows results filed as active; i = inactive; [ ] = another dose, or the depositor's remark. Potency is the fitted concentration of half-maximal effect.

SMILES | Pf Dd2 inh
COCC(=O)N[C@H]1CC[C@]2(C)CCC([C@H](C)C(=O)NCc3ccc(OC)c(OC)c3)[C@H](O)[C@H]2[C@@H]1C (some centres undefined) | 16%
O=C(CN1C(=O)NC(c2ccc(Cl)cc2)C2=C1COC2=O)Nc1ccc(C(F)(F)F)cc1 (centres undefined) | -8%
Cc1ccsc1C(=O)N1CCOc2ccc(CN3CCc4ccccc4C3)cc2C1 | 7.9µM*
CN1CCCCCC(O)c2cc(C(=O)NC3CCN(Cc4ccccc4)CC3)ccc21 (centres undefined) | -6%
Cc1cccc(CC(=O)N2CCCCCC2c2nnc(-c3ccccc3)o2)c1 (centres undefined) | i
CC(=O)Nc1ccc(CN2CCC(c3nc4ccc(C)cc4c(=O)[nH]3)CC2)cc1 | -11%
CCOC(=O)N1CCc2c(sc(NCc3cc(OC)ccc3OC)c2C(=O)Nc2cc(OC)ccc2OC)C1 | 11µM*
C=CCN(C)C(=O)C[C@@H]1c2nc(NC(=O)c3ccco3)sc2C[C@@H]2[C@](C)(CO)[C@H](O)CC[C@]21C | i
COc1ccc(S(=O)(=O)NC[C@H]2COCc3nc4ccc(C)cc4n32)cc1 | -29%[44.1 µM]
CCN1CCC(N(Cc2ccc(F)cc2)C(=O)Nc2ccc(C)c(F)c2)CC1 | 11µM*
CCc1ccc(C(=O)NCCn2ccn3nc(-c4ccc(F)cc4)cc3c2=O)cc1 | 4µM*
O=C(c1ccccc1)N1C[C@H]2OC(=O)N(CCc3cccc(Cl)c3)[C@H]2C1 | -4%
COCC(=O)N1CCCC(C(=O)N2CCN(c3ccc(F)cc3)CC2)CCNC(=O)CC1 (centres undefined) | 5%
CCC(C(=O)N1CCC2(CCC(=O)N(Cc3ccccn3)C2)CC1)n1cccn1 (centres undefined) | 8%
O=C1CC(c2ccccc2)N(Cc2cn[nH]c2-c2cccs2)CCCCCN1 (centres undefined) | -9%
O=C(c1cccnc1)N1CCC2(CC1)COc1ccccc1NC2=O | 19%
CCNC(=O)Nc1ccc([C@@H](O)[C@H]2COCC(=O)N2CCOCC)cc1 | 34%[44.1 µM]
Cc1ccc(C(=O)N2CCC(Cc3nc(-c4ccccc4)no3)CC2)c(C)c1 | i
O=C(c1ccc(F)cc1)N1CCC2(CC1)CC(N(Cc1ccccc1)C1CC1)CCO2 (centres undefined) | -10%
Cc1ccc(NC(=O)C(C)Sc2nc(=O)cc(N)n2-c2ccccc2)cc1 (centres undefined) | 21%
COc1cc(OC)cc(C(=O)N2CCC3(CC2)N=C(c2ccccc2)NO3)c1 | 15%
COCc1nncn1C1CCN(C(=O)c2ccc(F)cc2F)CC1 | i
Cc1ccc(Cc2c(C)nc3nc(SCC(=O)NC(C)c4ccccc4)nn3c2C)cc1 (centres undefined) | 10%
Cc1cccc(C(=O)N2CCC(C(NC(=O)c3ccccc3)C(=O)N3CCCCC3)CC2)c1 (centres undefined) | 11µM*
Cn1nc(C(=O)Nc2ccc(F)c(Cl)c2)c2c1-c1ccccc1S(=O)(=O)C2 | 8.9µM*
SMILES | Pf Dd2 inh
O=C(CC1COCCN1)N(CCc1c[nH]c2ccccc12)C1CCCCC1 (centres undefined) | 8.9µM*
Cc1ccccc1-c1nn(-c2ccc(F)cc2F)cc1CN1CCC[C@@H]1C(N)=O | -17%
O=C(CCC1N=C2c3ccccc3N=C(SCc3cccc(Cl)c3)N2C1=O)NCc1cccs1 (centres undefined) | 82%
O=C(C[C@H]1NC(=O)c2ccccc2NC1=O)Nc1nc(-c2ccccn2)cs1 | -29%
CCN(CC)c1cc(C)c2cc(NC(=O)c3cc(OC)cc(OC)c3)ccc2n1 | -3%
Cc1cccc2nc(CNC(=O)c3cc(COc4ccc(F)cc4F)on3)cn12 | -13%
CC(C)(C)c1ccc(C(=O)N2C[C@@H](C(=O)O)[C@H](c3cccc(F)c3)C2)cc1 | -16%
CN(C)c1ccc(CN2CCn3c(nnc3-c3ccc(Cl)cc3)C2)cc1 | -20%
CNC(=O)c1ccc2ccnn2c1 | 10%[44.1 µM]
CC1CCC2(CC1)OCC(C(=O)NCc1ccccc1)N2C(=O)c1cccc(Cl)c1 (centres undefined) | i
Cc1cc2nc3n(c(=O)c2n1CC(=O)NC(C)CCc1ccccc1)CCCCC3 (centres undefined) | i
CN(C)CCNC(=O)c1cc2c(n1C)CCN(Cc1ccccc1)C2 | 13µM*
Cn1c(=O)n(C)c2cc(N3CCCC3)c(NC(=O)Nc3ccccc3)cc21 | i
CCN1CCC2(Cc3ccccc3CN(C(=O)C3CCCC3)C2)C1 (centres undefined) | 8.9µM*
Cc1cc(C)n(CCC(=O)N[C@@H]2CN(Cc3ccncc3)C[C@H]2CN(C)C)n1 | 7%
CCOc1cccc(CNc2ccc(O)cc2)c1OCc1ccccc1Cl | i[5.79 µM]
Cn1c(Cn2cccn2)nnc1C1CC(NC(=O)c2sccc2N)C1 (centres undefined) | 0%
CC(=O)N1CCN(Cc2nc3c(n2Cc2ccccc2)C(=O)N(Cc2ccccc2C#N)CCN3)CC1 | i
COc1ccc(-n2ncc(C(=O)NCCc3ccsc3)c2C2CCN(C(=O)OC(C)(C)C)CC2)cc1 | -27%
O=C(O)C[C@@H]1CCN(C(=O)COc2ccccc2)C[C@@H]1CCN1CCN(c2ccccc2)CC1 | -13%
COC(=O)CNC(c1ccccc1)c1cc(Br)ccc1NC(=O)c1ccc(Cl)cc1 (centres undefined) | i
O=C1CCC(CNC(=O)c2nc(-c3ccccc3)cc3[nH]ccc23)N1 (centres undefined) | 3%[44.1 µM]
CN1CCC2(CCC1=O)CN(C(=O)Cn1cccnc1=O)CCN2C (centres undefined) | -5%
COc1ccc(-c2onc(C)c2C(=O)NCc2c(OC)cc(OC)cc2OC)cc1 | i
CC(=O)NC[C@H]1CCN(S(=O)(=O)c2ccc3c(c2)OCCO3)C[C@H]1N(C)C | 0%
SMILES | Pf Dd2 inh
N#Cc1cccc(C(=O)NCc2nnc3ccc(-c4ccc(F)cc4)nn23)c1 | i
CC(C)OCCCNC(=O)CC1=C2CCCCC2N(C(C)C)C1=O (centres undefined) | -4%
O=C(Nc1ccc2c(N3CCCC3)ncnc2c1)c1cccc(F)c1 | 2µM*
CN(C)c1ccc(CN2Cc3[nH]cnc3C[C@H]2c2nc(-c3ccccc3)no2)cc1 | -15%[44.1 µM]
Cc1cccc(OCC2CCCN(C(=O)c3sc(C(C)C)nc3C)C2)c1 (centres undefined) | 12%
CCCNC(=O)C(NC(=O)c1ccccc1)C1CCN(C(=O)c2ccccc2F)CC1 (centres undefined) | -3%
CC(=O)NC1CCCN(Cc2cccc(OCCN3CCOCC3)c2)C1 (centres undefined) | 1%
Cc1noc2c(-c3cccnc3NCCCn3ccnc3)cc(-c3ccccc3)nc12 | 10µM*
COc1ccc(-c2noc(-c3ccc(NC(C)c4ccccc4)c([N+](=O)[O-])c3)n2)cc1OC (centres undefined) | 2%
CN1CCC(N(C)CC2CCCN(CCc3ccc(F)cc3)C2)CC1 (centres undefined) | 8.9µM*
CN1CCC(C(=O)N2Cc3ccccc3CC3(CCN(Cc4ccc(O)cc4)C3)C2)CC1 (centres undefined) | 0%
CCC(=O)N1CCN(c2nc3c(s2)CC(C(=O)NCc2ccccc2)CC3)CC1 (centres undefined) | 7.9µM*
COc1ncccc1C(=O)N1CCc2onc(-c3cccc4ccccc34)c2C1 | -20%
COC(=O)c1cccc(-c2nccn2CC(O)c2ccccc2)c1 (centres undefined) | -21%
